Source: PubChem BioAssay (NCATS)
Results filed as inconclusive are left out. A call without a number means that no potency is given here. Activity calls are given as the source filed them. Calls come from the whole dose curve; as a rule, active = well fitted inhibition curve with a large enough effect; inconclusive = small, poorly fitted or top-dose-only effect; inactive = no such curve, though single readings can be large or run the other way.

Test: qHTS for Inhibitors of ATXN expression: Validation (AID 588378); note: nearly all actives have a fitted effect of over 75% in size
Details: cell-based ATXN2 expression reporter assay, luminescence; series mostly up to 57.1 µM
Source text: Spinocerebellar ataxia type 2 (SCA2) is a multisystem neurodegenerative disease caused by a dominantly-acting mutation leading to expansion of a polyQ domain in the ataxin-2 protein (ATXN2). SCA2 patients develop progressive ataxia and later lose function in other neuronal systems. Prominent parkinsonian signs develop in some patients. Similar to many neurodegenerative disorders, no symptomatic or disease-modifying treatments are known.
The primary objective of project is to identify compounds inhibiting ATXN2 expression and to test them for efficacy in SCA2 mouse models. To this end, in a collaboration between Dr. Daniel Scoles and scientists at NCGC, a cell-based assay adapted to high-throughput screening has been developed to screen the NIH Molecular Libraries Small Molecule Repository (MLSMR).
NIH Chemical Genomics Center [NCGC]
NIH Molecular Libraries Probe Centers Network [MLPCN]
Assay Submitter (PI): Stefan Pulst and Daniel Scoles, University of Utah
4 ul of HEK293-ATXN2-FFLuc cell suspension (TBD cells/microL in phenol-red free DMEM) are dispensed into Greiner white solid bottom 1536-well assay plates, yielding a final well density of TBD cells/well. Plates are incubated for 2 hrs at 37 degrees C in 5% humidified CO2 to allow cell attachment. Compounds are then transferred via Kalypsys pin tool equipped with 1536-pin array (10nl slotted pins, V&P Scientific, San Diego, CA). In addition, duplicate serial dilutions of the control compounds ChemBridge 5553825, a previously identified ATXN2 expression inhibitor, and a known luciferase inhibitor, are pin-transferred. After incubation at 37 degrees C in 5% humidified CO2 for 24 hrs, CellTiter-Fluor reagent (1 ul) (Promega, Madison, WI) is then added and plates are incubated for 30 minutes, before being transferred to a ViewLux high-throughput CCD imager (PerkinElmer), wherein single end-point fluorescence measurements are acquired using the 405 nm excitation/525 nm emission filter set to assess cell viability. Next, Bright-Glo luciferase substrate detection reagent (3 ul) (Promega, Madison, WI) is added to each well and incubated for an additional 5 minutes. Luminescence is then measured on the ViewLux imager equipped with a clear emission filter using a 2 sec exposure.
Potency is the fitted concentration of half-maximal effect.

With `Nc1ccncc1` as the compound, how does the Potency read?
Its Potency is “inactive”.

For `N#CC(C#N)=Cc1ccc(O)c(O)c1`, which Potency is on record?
Its Potency is “inactive”.

For `CNCC(O)c1ccc(O)cc1` (stereo unspecified), which Potency is on record?
The Potency was “inactive”.

With `Cc1cccc(C)c1NC1=NCCCS1` as the compound, how does the Potency read?
Its Potency is “inactive”.

For `NCC(CC(=O)O)c1ccc(Cl)cc1` (stereo unspecified), which Potency is on record?
Its Potency is “inactive”.

For `Cc1cc2c(C(C)C)c(O)c(O)c(C=O)c2c(O)c1-c1c(C)cc2c(C(C)C)c(O)c(O)c(C=O)c2c1O`, which Potency is on record?
Its Potency is 7.08 µM (active).

For `CCC1(C2=NCCN2)Cc2ccccc2O1` (stereo unspecified), which Potency is on record?
Its Potency is “inactive”.

With `O=C1NCN(c2ccccc2)C12CCN(CC1COc3ccccc3O1)CC2` (stereo unspecified) as the compound, how does the Potency read?
The Potency was “inactive”.

With `CCCC(C)(COC(N)=O)COC(=O)NC(C)C` (stereo unspecified) as the compound, how does the Potency read?
The Potency was “inactive”.

Which Potency does the source give for `COc1ccc(C(CN(C)C)C2(O)CCCCC2)cc1` (stereo unspecified) here?
The Potency was “inactive”.

Which Potency does the source give for `Cc1ccc(S(=O)(=O)N[C@@H](CCCCN)C(=O)CCl)cc1` here?
The Potency was “inactive”.

For `Cc1c(OCC(F)(F)F)ccnc1CS(=O)c1nc2ccccc2[nH]1` (stereo unspecified), which Potency is on record?
The Potency was “inactive”.

For `C[C@@H]1O[C@@H](O[C@H]2C[C@@H](O)[C@]3(CO)[C@H]4[C@H](O)C[C@]5(C)[C@@H](C6=CC(=O)OC6)CC[C@]5(O)[C@@H]4CC[C@]3(O)C2)[C@H](O)[C@H](O)[C@H]1O`, which Potency is on record?
Its Potency is “inactive”.

For `Cc1ncc(CNC(=O)N(CCCl)N=O)c(N)n1`, which Potency is on record?
The Potency was “inactive”.

For `NCC1(CC(=O)O)CCCCC1`, which Potency is on record?
Its Potency is “inactive”.

For `Fc1ccc(C(OCCN2CCN(CCCc3ccccc3)CC2)c2ccc(F)cc2)cc1`, which Potency is on record?
Its Potency is 20 µM (active).

Which Potency does the source give for `CC(=O)[C@H]1CC[C@H]2[C@@H]3CC[C@H]4C[C@](C)(O)CC[C@]4(C)[C@H]3CC[C@]12C` here?
Its Potency is “inactive”.

With `CC[C@@H](CO)NC(=O)[C@@H]1C=C2c3cccc4[nH]cc(c34)C[C@H]2N(C)C1` as the compound, how does the Potency read?
The Potency was “inactive”.

With `COc1ccccc1N1CCNCC1` as the compound, how does the Potency read?
Its Potency is “inactive”.

For `Cc1cccc(C)c1NC(=O)CN1CCCC1=O`, which Potency is on record?
Its Potency is “inactive”.

Which Potency does the source give for `NN=C(N)N` here?
Its Potency is “inactive”.

For `CCCN1CCC[C@@H]2Cc3[nH]ncc3C[C@H]21`, which Potency is on record?
Its Potency is “inactive”.

Which Potency does the source give for `CC(O)(CS(=O)(=O)c1ccc(F)cc1)C(=O)Nc1ccc(C#N)c(C(F)(F)F)c1` (stereo unspecified) here?
The Potency was “inactive”.

With `O=c1[nH]c2ccccc2n1C1CCN(CCCC(c2ccc(F)cc2)c2ccc(F)cc2)CC1` as the compound, how does the Potency read?
Its Potency is “inactive”.

Which Potency does the source give for `CC(C)=CCOc1c2occc2cc2ccc(=O)oc12` here?
The Potency was “inactive”.

For `CCCN1CCC[C@@H]2Cc3nc(N)ncc3C[C@H]21`, which Potency is on record?
The Potency was “inactive”.

With `CNCCC(Oc1ccc(C(F)(F)F)cc1)c1ccccc1` (stereo unspecified) as the compound, how does the Potency read?
Its Potency is 14.1 µM (active).

Which Potency does the source give for `NCC(O)c1ccc(O)cc1` (stereo unspecified) here?
The Potency was “inactive”.

Which Potency does the source give for `CC(=O)[C@H]1CC[C@H]2[C@@H]3CC[C@H]4C[C@H](O)CC[C@]4(C)[C@H]3C(=O)C[C@]12C` here?
Its Potency is “inactive”.

Which Potency does the source give for `CC[C@@H](CO)NC(=O)[C@@H]1C=C2c3cccc4c3c(cn4C)C[C@H]2N(C)C1` here?
The Potency was “inactive”.

With `c1ccc(C2CC2)c(OCC2=NCCN2)c1` as the compound, how does the Potency read?
Its Potency is “inactive”.
